Results taken from ChEMBL document CHEMBL1157539, “Thousands of chemical starting points for antimalarial lead identification” (Nature, 2010).

These compounds were tested on Plasmodium falciparum (assay: GSK_TCMDC: Inhibition of Plasmodium falciparum 3D7 in whole red blood cells, using parasite LDH activity as an index of growth. Test compounds present at 2uM).
Format: functional

Inhibition, 88%:
CCc1nc2nc(C)cc(Nc3ccc4c(c3)OCCO4)n2n1

Inhibition, 91%:
CN(C)c1ccc(-c2csc(C(=O)NC3CCCCN(CCC(C)(C)C)C3)c2)cc1.O=C(O)C(F)(F)F (stereo unspecified)
Cc1ccc(-c2cc(C(=O)Nc3ccc(S(=O)(=O)N4CCOCC4)cc3)[nH]n2)c(O)c1C

Inhibition, 98%:
CC(C)C1=NC(=O)c2cc([N+](=O)[O-])ccc2CN1
O=C(Nc1ccc2ccccc2c1)N1CCC(NCc2cccc([N+](=O)[O-])c2)CC1.O=C(O)C(F)(F)F
O=C(Nc1cccc(C(F)(F)F)c1)c1ccc(S(=O)(=O)NCC2CCCN2CC2CCCCC2)cc1.O=C(O)C(F)(F)F (stereo unspecified)
CN1CCCN(Cc2ccc(-c3cccc(NC(=O)c4ccc(Cl)cc4)c3)cc2)CC1.O=C(O)C(F)(F)F

Inhibition, 97%:
CCNC(C)(C)CN(Cc1ccc(-c2ccc(C(F)(F)F)cc2)cc1)C(=O)Cn1c(CCc2cccc(F)c2F)nc(=O)c2ccccc21.O=C(O)C(O)C(O)C(=O)O
CC(=NNC(=N)N)c1ccc2ccc3ccccc3c2c1.Cl

Inhibition, 92%:
Cc1ccc(CN2CCC(Oc3cccc(NC(=O)c4ccc(C(F)(F)F)cc4)c3)CC2)cc1.O=C(O)C(F)(F)F
CCc1nc(N)nc(N)c1-c1ccccc1

Inhibition, 95%:
NCc1cccc(-c2ccc(CNC3CCN(Cc4ccccc4)CC3)cc2)c1.O=C(O)C(F)(F)F
CC(C)CC(C)NC(=O)C1Cc2c([nH]c3cc(Cl)ccc23)C2(CCN(CCc3ccccc3)CC2)N1 (stereo unspecified)

Inhibition, 99%:
Cl.N#Cc1ccc2c(c1)CCN(CCC1CCC(NC(=O)c3ccc(-c4ccccc4)s3)CC1)CC2 (stereo unspecified)
CCCNC(=O)C1Cc2c([nH]c3ccc(Br)cc23)C2(CCN(CCc3ccccc3)CC2)N1 (stereo unspecified)
COc1cccc(C(=O)NC(NC(=S)Nc2ccc(OC)cc2[N+](=O)[O-])C(Cl)(Cl)Cl)c1 (stereo unspecified)

Inhibition, 94%:
COc1ccc(CCN(Cc2cccs2)C(=O)c2cc3sccc3n2C)cc1OC
Cc1ccc(NC(=O)N2CCN(CCCCCNC(=O)/C=C/c3ccc(Cl)c(Cl)c3)CC2)cc1C
O=C(Cc1ccc(NC(=O)c2ccc(O)c(-c3ccc(Cl)c(Cl)c3)c2)cc1)NCCN1CCOCC1
Br.Cc1cccc2c(CON3C(N)=NC(N)=NC3(C)C)cccc12

Inhibition, 100%:
CC(C)Oc1cc(-c2ccc(S(C)(=O)=O)cc2)nc(N(Cc2cccc(F)c2F)Cc2cccc(F)c2F)n1
COc1ccc2[nH]ccc(=NN=Cc3cccc(F)c3)c2c1
O=C(NC1CCC(N2CCC(c3ccccc3C(F)(F)F)CC2)CC1)c1cc2ccccc2[nH]1 (stereo unspecified)
Cc1cccc2nc(-c3ccc(-c4ccc(CN5CCCCC5CO)cc4)cc3)[nH]c12.O=C(O)C(F)(F)F (stereo unspecified)
CCC[C@@H]([C@@H](CC1CCCCC1)C(=O)N[C@H](C(=O)Nc1nccs1)C(C)(C)SCCOCCOCC)N(O)C=O
Cc1oc(-c2ccc(Cl)cc2)cc1C(=O)NCCC1CCN(CCCCCNC(=O)/C=C/c2ccc(Cl)c(Cl)c2)CC1
COC(=O)c1cccc(CNCc2ccc(-c3ccc(-c4nc5cc(F)ccc5[nH]4)s3)cc2)c1.O=C(O)C(F)(F)F
CC1(CCCCN2CCC(c3c[nH]c4cnccc34)CC2)C(=O)Nc2cccc(Cl)c21 (stereo unspecified)
Cc1cc2ncc(C(N)=O)c(Nc3ccc(N4CCOCC4)cc3)c2cc1S(C)(=O)=O.Cl
COc1ccc(CC(=O)NC2CCN(c3ccnc4cc(Cl)ccc34)C2)cc1.O=C(O)C(F)(F)F (stereo unspecified)
Cl.O=S(=O)(Nc1ccc2nccc(N3CCNCC3)c2c1)c1ccc(-c2ccccc2)cc1
COc1cc2nccc(Nc3ccc(NC(=O)c4ccc(C)cc4)c(O)c3)c2cc1OC.Cl

Inhibition, 96%:
CC(C)COc1ccc(Cl)cc1Nc1nc(-c2nc3ccccc3[nH]2)cs1.Cl
Cc1ccc2nc(-c3ccc(C(=O)NCc4ccc(Cl)c(Cl)c4)cc3)[nH]c2c1C
CN(C(=O)c1ccc(Br)cc1)c1ccccc1[N+](=O)[O-]
CN(C)Cc1ccc(-c2cccc(NC(=O)c3cccc(Cl)c3)c2)cc1.O=C(O)C(F)(F)F
